Assay results: PubChem BioAssay (EPA / NIEHS)
Where “and” joins values, the source holds several entries; their conditions need not be identical. Identical values can stand only once. Records with an inconclusive call do not appear. Some compounds were tested as several samples or in several runs, with calls that do not always agree. Calls of active or inactive are those of the source. How the source made its calls: active means hit-call score of the fitted dose curve at least 0.9, where 1 is the maximum; inconclusive means response in the unintended direction; inactive means score below 0.9.

Key:
[1] = target: Cellular tumor antigen p53 (Homo sapiens) (UniProt P04637); assay: TOX21_p53_BLA_p2_ratio: Tox21 HCT-116 p53 Agonism Beta-lactamase Assay, Ratio, Phase 2 (AID 2283592)
Method in brief: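 An inducible beta-lactamase reporter in HCT116 cells signals p53 pathway activation. After 16 h chemical exposure at 37C, cells load CCF4-AM substrate for 2 h at room temperature; activity is the cleaved/uncleaved emission ratio relative to DMSO.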

[2] = TOX21_p53_BLA_p3_viability: Viability Assessment in the Tox21 HCT-116 p53 Agonism Beta-lactamase Assay, Phase 3 (AID 2283593);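 further: cells exposed to compound for 16 h before reading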
Method in brief: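 Cellular ATP was quantified by CellTiter-Glo luminescence, read after 30 min at room temperature. Beforehand, HCT116 cells (4000/well) received compound 5 h post-seeding, 217-fold diluted from DMSO, then incubated 16 h at 37C.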

[3] = target: Cellular tumor antigen p53 (Homo sapiens) (UniProt P04637); assay: TOX21_p53_BLA_p3_ratio: Tox21 HCT-116 p53 Agonism Beta-lactamase Assay, Ratio, Phase 3 (AID 2283596)
Method in brief: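 HCT116 p53-bla cells (4000/well) given compound in DMSO (217-fold dilution) after 5 h, incubated 16 h at 37C. CCF4-AM substrate 2 h at room temperature; 460/530 nm emission ratio, gain fitted against DMSO.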

[4] = TOX21_p53_BLA_p4_viability: Viability Assessment in the Tox21 HCT-116 p53 Agonism Beta-lactamase Assay, Phase 4 (AID 2283597);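 further: hits lower the luminescence signal meaning cytotoxicity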
Method in brief: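 Compound exposure of HCT116 cells lasts 16 h at 37C, 5% CO2, with DMSO stocks diluted 217-fold. Cellular ATP is then quantified by CellTiter-Glo luminescence after 30 min at room temperature.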

[5] = target: Cellular tumor antigen p53 (Homo sapiens) (UniProt P04637); assay: TOX21_p53_BLA_p5_ratio: Tox21 HCT-116 p53 Agonism Beta-lactamase Assay, Ratio, Phase 5 (AID 2283599)
Method in brief: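 Beta-lactamase reporter ratio (blue 460 nm over green 530 nm, 405 nm excitation) after 2 h CCF4-AM loading, in HCT-116 cells exposed 16 h at 37 C to compounds pinned at 217-fold dilution. Increases relative to DMSO baseline scored.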

[6] = TOX21_p53_BLA_p5_viability: Viability Assessment in the Tox21 HCT-116 p53 Agonism Beta-lactamase Assay, Phase 5 (AID 2283600)
Method in brief: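 Counter-readout for cytotoxicity: ATP-dependent luminescence from CellTiter-Glo, read in the beta-lactamase wells after 30 min at RT, following a 16 h compound exposure at 37C.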

[7] = target: Cellular tumor antigen p53 (Homo sapiens) (UniProt P04637); assay: TOX21_p53_BLA_p4_ratio: Tox21 HCT-116 p53 Agonism Beta-lactamase Assay, Ratio, Phase 4 (AID 2283601)
Method in brief: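 Signal is the blue/green (460nm/530nm) ratio of cleaved versus uncleaved CCF4-AM substrate, read after 2 h substrate loading. Cells were HCT116 carrying the p53-responsive beta-lactamase reporter, dosed 16 h at 37C, 5% CO2; CellTiter-Glo measured in parallel.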

[8] = Tanguay_ZF_120hpf_MORT_legacy: (Legacy) Oregon State University Tanguay Lab 120 Hour Post-fertilization zebrafish Assay for Mortality (AID 2283633)
Method in brief: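 Mortality endpoint from a multiplexed whole-embryo zebrafish screen. Dechorionated wild-type embryos received compound at 6 hpf and remained under static exposure at 28C until 120 hpf, with death noted as a present/absent call.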

[9] = Tanguay_ZF_120hpf_YSE_legacy: (Legacy) Oregon State University Tanguay Lab 120 Hour Post-fertilization zebrafish Assay for Yolk Sac Edema (AID 2283634)
Method in brief: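 Readout: presence or absence of yolk sac edema at 120 hpf, fitted upward against DMSO controls. Exposure ran statically from 6 hpf in dechorionated embryos kept at 28C.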

[10] = Tanguay_ZF_120hpf_AXIS_legacy: (Legacy) Oregon State University Tanguay Lab 120 Hour Post-fertilization zebrafish Assay for Body Axis Malformation (AID 2283635)
Method in brief: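 Static 6–120 hpf chemical exposure of dechorionated wild-type 5D zebrafish, one per well at 28C; morphology endpoint scored binary at 120 hpf relative to DMSO control.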

[11] = Tanguay_ZF_120hpf_EYE_legacy: (Legacy) Oregon State University Tanguay Lab 120 Hour Post-fertilization zebrafish Assay for Eye Malformation (AID 2283636)
Method in brief: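 Read-out is binary presence or absence of eye malformation, scored by brightfield microscopy at 120 hpf. Single larvae were exposed from 6 hpf in embryo medium containing 0.64% DMSO, with DMSO as baseline.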

[12] = Tanguay_ZF_120hpf_SNOU_legacy: (Legacy) Oregon State University Tanguay Lab 120 Hour Post-fertilization zebrafish Assay for Snout Malformation (AID 2283637)
Method in brief: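 Snout malformation read as a yes/no call on brightfield images of 120 hpf larvae (Tropical 5D strain). Static exposure began at 6 hpf on dechorionated embryos in 0.64% DMSO, with gain of signal analysed versus DMSO controls.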

[13] = Tanguay_ZF_120hpf_JAW_legacy: (Legacy) Oregon State University Tanguay Lab 120 Hour Post-fertilization zebrafish Assay for Jaw Malformation (AID 2283638)
Method in brief: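 Static waterborne exposure of dechorionated wild-type (Tropical 5D) zebrafish from 6 to 120 hpf at 28C, 0.64% DMSO vehicle; 5uM trimethyltin chloride served as positive control. Jaw morphology recorded as binary at 120 hpf.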

[14] = Tanguay_ZF_120hpf_OTIC_legacy: (Legacy) Oregon State University Tanguay Lab 120 Hour Post-fertilization zebrafish Assay for Otic Vesicle Malformation (AID 2283639)
Method in brief: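 Tropical 5D wild-type zebrafish embryos were exposed statically in sealed, foil-covered plates at 28C until 120 hpf, with 0.64% (vol/vol) DMSO final. Otic vesicle malformation was scored present/absent by brightfield microscopy, with DMSO as baseline.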

[15] = Tanguay_ZF_120hpf_PE_legacy: (Legacy) Oregon State University Tanguay Lab 120 Hour Post-fertilization zebrafish Assay for Pericardial Edema (AID 2283640)
Method in brief: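 Read-out is the presence or absence of pericardial edema at 120 hpf under brightfield, with gain of signal fitted against DMSO controls. Larvae (5D wild-type) were statically exposed at 28C with 0.64% final DMSO.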

[16] = Tanguay_ZF_120hpf_BRAI_legacy: (Legacy) Oregon State University Tanguay Lab 120 Hour Post-fertilization zebrafish Assay for Brain Malformation (AID 2283641)
Method in brief: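 Brain malformation in Tropical 5D zebrafish was recorded as a binary endpoint after static compound exposure from early development to 120 hpf at 28C. Activity was analysed against DMSO as negative control.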

[17] = Tanguay_ZF_120hpf_SOMI_legacy: (Legacy) Oregon State University Tanguay Lab 120 Hour Post-fertilization zebrafish Assay for Somite Malformation (AID 2283647)
Method in brief: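 5D WT zebrafish; chorion removed 4 hpf; 1 embryo/well from 6 hpf; static exposure to 120 hpf, 28C, 0.64% DMSO final. Endpoint: somite malformation, binary, brightfield. Mortality excluded.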

[18] = Tanguay_ZF_120hpf_PFIN_legacy: (Legacy) Oregon State University Tanguay Lab 120 Hour Post-fertilization zebrafish Assay for Pectoral Fin Malformation (AID 2283648);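 further: each larva judged yes or no for fin defect by brightfield with dead larvae skipped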
Method in brief: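 5D WT zebrafish; pronase dechorionation 4 hpf; 1 embryo/well at 6 hpf; static exposure to 120 hpf, 28C, sealed, foil-covered; final DMSO 0.64% v/v; 5 uM trimethyltin chloride positive control; fin defect scored yes/no.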

[19] = Tanguay_ZF_120hpf_CFIN_legacy: (Legacy) Oregon State University Tanguay Lab 120 Hour Post-fertilization zebrafish Assay for Caudal Fin Malformation (AID 2283649)
Method in brief: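 Embryos were collected from Tropical 5D wild-type adults and dechorionated at 4 hpf. At 6 hpf each was exposed, one per well, at 0.64% DMSO and 28C. At 120 hpf fin morphology was scored; dead embryos were excluded.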

[20] = Tanguay_ZF_120hpf_PIG_legacy: (Legacy) Oregon State University Tanguay Lab 120 Hour Post-fertilization zebrafish Assay for Pigmentation Malformation (AID 2283650)
Method in brief: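 Pronase dechorionation at 4 hpf; embryos plated at 6 hpf, one per well; static exposure, sealed and foil-covered, 28C, to 120 hpf; pigmentation read by brightfield, binary; DMSO 0.64% baseline, 5uM trimethyltin chloride positive control.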

Measured: AC50

Chain of Cellular tumor antigen p53 (Homo sapiens) (P04637 whole entry, looked up): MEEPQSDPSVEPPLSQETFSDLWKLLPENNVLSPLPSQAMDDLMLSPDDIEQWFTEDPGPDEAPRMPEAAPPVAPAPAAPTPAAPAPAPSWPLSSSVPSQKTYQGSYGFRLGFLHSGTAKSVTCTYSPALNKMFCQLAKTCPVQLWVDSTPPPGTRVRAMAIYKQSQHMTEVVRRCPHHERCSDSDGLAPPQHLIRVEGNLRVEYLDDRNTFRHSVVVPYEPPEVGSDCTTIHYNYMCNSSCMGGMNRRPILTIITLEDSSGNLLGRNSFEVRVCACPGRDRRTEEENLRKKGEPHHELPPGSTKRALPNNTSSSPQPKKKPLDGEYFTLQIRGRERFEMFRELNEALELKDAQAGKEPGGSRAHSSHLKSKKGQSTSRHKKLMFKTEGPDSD

c1ccc(Nc2cccc3ccccc23)cc1
inactive: [2] | [3] | [5] | [6] | [7]
active: [1] 77.1 µM and 81.1 µM | [4] 43.6 µM and 82.6 µM | [5] 82.2 µM | [7] 74.3 µM

COc1ccc(-c2coc3cc(O)cc(O)c3c2=O)cc1
inactive: [2] | [3] | [4] | [5] | [6] | [7]
active: [1] 71.6 µM and 72 µM

CC(C)(O)Cc1ccccc1
inactive: [1] | [2] | [3] | [4] | [5] | [6]

CC1C(C)(C)C2=C(C(=O)CCC2)C1(C)C (stereo not given)
inactive: [1] | [2] | [3] | [4] | [5] | [6]

CC(C)(c1ccccc1)c1ccc(Nc2ccc(C(C)(C)c3ccccc3)cc2)cc1
inactive: [1] | [2] | [3] | [4] | [5] | [6] | [7]

N#CC1(N)CCCCC1
inactive: [1] | [2] | [3] | [4] | [5] | [6] | [7]

CCc1cccc(C)c1N
inactive: [1] | [2] | [3] | [4] | [5] | [6] | [7]

COC(=O)CC(C)CCC=C(C)C (stereo not given)
inactive: [1] | [2] | [3] | [4] | [5] | [6]

CC1(C)CCC[C@]2(C)[C@H]3CC(=O)O[C@]3(C)CC[C@@H]12
inactive: [1] | [2] | [3] | [4] | [5] | [6] | [7]

COc1ccc(C(=O)/C(Br)=C\C(=O)O)cc1
active: [1] 24.8 µM and 24.2 µM | [2] 74.8 µM | [3] 14.4 µM and 25.8 µM | [4] 76.7 µM and 44.5 µM | [5] 21 µM and 21.6 µM | [6] 39.1 µM | [7] 60 µM and 27.2 µM
inactive: [2] | [6]

C=CCNCC=C
active: [3] 84.2 µM
inactive: [1] | [2] | [3] | [5] | [6] | [7]

CC(C)[N+](C)(CCOC(=O)C1c2ccccc2Oc2ccccc21)C(C)C
inactive: [1] | [2] | [3] | [4] | [5] | [6] | [7]

CC(C)(CO)COC(=O)C(C)(C)CO
inactive: [1] | [2] | [3] | [4] | [5] | [6] | [7]

CC(CC(C)C)=NO
inactive: [1] | [2] | [3] | [4] | [5]

C1CNCCN1
not listed: [1] | [2] | [3] | [4] | [5] | [6] | [7]
inactive: all other assays above

CC(C)OC(=O)c1ccccc1
inactive: [1] | [2] | [3] | [5] | [7]

Nc1ncnc2nc[nH]c12
inactive: [1] | [2] | [3] | [5] | [7]

CCC1COC(=O)O1 (stereo not given)
inactive: [1] | [2] | [3] | [5] | [6] | [7]

Cc1c(C(=O)c2c[nH]n(C)c2=O)ccc(S(C)(=O)=O)c1C1=NOCC1
inactive: [1] | [2] | [3] | [5] | [6] | [7]

CCN1CCCC1=O
inactive: [1] | [2] | [3] | [5] | [6] | [7]

O=C(O)c1cc(O)c2ccccc2c1O
inactive: [1] | [2] | [3] | [5] | [6] | [7]

O=C(C=Cc1ccccc1)OCCc1ccccc1
inactive: [1] | [2] | [3] | [6] | [7]

C=CC(=O)OCCCCCCCCCC
inactive: [1] | [2] | [3] | [5] | [6] | [7]

CC(C)=CCCC(C)=CC#N
inactive: [1] | [2] | [3] | [5] | [7]
